Only some compounds are listed: those with a hit (about 1.2% of all), similar ones and a draw of the others.
AMA1 RON2 block: qHTS for Inhibitors of AMA1-RON; Towards Development of Antimalarial Drug Lead: Primary Screen; AlphaScreen AMA1-biotinylated RON2 peptide binding; Plasmodium falciparum AMA1 (3D7) - RON2 peptide interaction; 360,000 tested, 0.2% active; Potency, µM (highest dose often 58.2 µM), without a hit: at the top dose activity change, negative = inhibition, usual class: inhibitors;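 further: potency means the concentration at half of the fitted maximal effect; 0% = vehicle wells and -100% = peptide control; nearly all actives have a fitted effect of over 45% in size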
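AMA1 (3D7) with his tag at 25 nM final met compounds first, then biotinylated RON2 peptide at 25 nM; detection used donor plus acceptor beads, 10 µg/mL apiece, read by AlphaScreen after 30 min at room temperature.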
LmPK inhibitor: qHTS Assay for Inhibitors of Leishmania Mexicana Pyruvate Kinase (LmPK); Q27686; purified LmPK, Kinase-Glo ATP luminescence, 1 h; Potency, µM (titrated, usually from 57.5 µM), without a hit: at the highest dose activity change, negative = inhibition, actives largely listed as inhibitors; 290,000 tested, 0.37% active; AID 1721, 2009; further: potency means the concentration at half of the fitted maximal effect; on the % scale 0 is the no-effect control and ±100 the full control effect
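Kinase-Glo luminescence read after 1 h RT reaction of 0.1 nM LmPK with 0.5 mM PEP and 0.1 mM ADP. Activity scaled between uninhibited and enzyme-free controls.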
NS1 inh: qHTS Assay for Inhibitors of Influenza NS1 Protein Function | Potency, µM (doses to about 46.1 µM), inactives show at the top dose activity, positive = more growth | 270,000 tested, 0.4% active; calls by dose curve; further: potency means the concentration at half of the fitted maximal effect; actives are rising curves; nearly all actives have a fitted effect of over 50% in size
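In this qHTS, NS1 from influenza A is expressed in budding yeast, where it slows growth. Cells are switched from glucose to 2% galactose medium (pH 6.0, -URA), treated with compound, and growth recovery is read at OD600.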
Tb PYK inh: qHTS of Trypanosoma Brucei Inhibitors; TbPYK enzyme, Kinase-Glo Plus ATP luminescence, 45 min; AID 624173, 2012; 410,000 tested, 0.12% active; Potency, µM (top dose mostly 76.8 µM), without a hit: at the highest dose activity, negative = inhibition, actives largely listed as inhibitors; further: potency means the concentration at half of the fitted maximal effect; on the % scale 0 is the no-effect control and ±100 the full control effect; nearly all actives have a fitted effect of over 50% in size
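Luminescent Kinase-Glo Plus end-point after 45 min room-temperature reaction of T. brucei pyruvate kinase started with 130 uM ADP (final). Buffer TEA 50 mM pH 7.2 with KCl, MgCl2, BSA, Tween-20; titration-based qHTS with fitted concentration-effect curves.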
Giardia FBPA inh-1: qHTS Assay for Inhibitors of Fructose-1,6-bisphosphate Aldolase from Giardia Lamblia; A8B2U2; purified Giardia FBPA; Potency, µM (series often up to 59.6 µM), without a hit: at the top dose activity, negative = inhibition, actives largely listed as inhibitors; 290,000 tested, 0.71% active; further: potency means the concentration at half of the fitted maximal effect; on the % scale 0 is the no-effect control and ±100 the full control effect; nearly all actives have a fitted effect of over 55% in size
Target sequence (A8B2U2 whole entry, looked up): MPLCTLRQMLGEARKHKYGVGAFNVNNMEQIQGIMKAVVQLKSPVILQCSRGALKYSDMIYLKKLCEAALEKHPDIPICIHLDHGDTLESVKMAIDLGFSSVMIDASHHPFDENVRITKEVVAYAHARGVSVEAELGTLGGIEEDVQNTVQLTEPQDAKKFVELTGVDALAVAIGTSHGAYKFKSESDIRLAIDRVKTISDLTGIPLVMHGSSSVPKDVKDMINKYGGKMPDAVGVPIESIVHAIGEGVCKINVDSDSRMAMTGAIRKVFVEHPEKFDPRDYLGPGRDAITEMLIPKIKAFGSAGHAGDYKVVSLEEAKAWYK
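Giardia FBPA (40 nM reagent) was preincubated 10 min at RT with compound (up to 57.5 uM final), then substrate plus GAPDH/TPI/NAD/arsenate coupling system with diaphorase/resazurin was added; resorufin fluorescence (525/598 nm) was read after 20 min.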
LmPK inh confirm: Confirmation Assay for Inhibitors of Leishmania Mexicana Pyruvate Kinase (LmPK); shares compounds with LmPK inhibitor; purified LmPK, Kinase-Glo ATP luminescence, 1 h; Potency, µM (series often up to 57.5 µM), for the others: at the highest dose activity change, negative = inhibition, usual class: inhibitors; 150 tested, 40% active; AID 2559, 2010;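 active means compounds giving a full or partial concentration-response curve, as inhibitors or activators; inconclusive means weak, top-dose-only or unclear curve responses; inactive means no response at any tested dose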
NS1 inh valid: Assay for Inhibitors of Influenza NS1 Protein Function: Hit Validation; activity change, negative = inhibition, % at 32.9 µM; AID 492980, 2010; shares compounds with NS1 inh; 1,400 tested, under 10 active; influenza NS1 function cell assay, 15-point titration; calls by dose curve; further: 0% is about no effect
Flu PR8 replic: Assay for Inhibitors of Influenza NS1 Protein Function: Influenza virus replication assay in MDCK cells infected with virus A/PR/8/34. AID 504647, 2011. 95 tested, 30% active. MDCK infected influenza A/PR/8/34, virus titer TCID50; hits give low values. virus titer (log TCID50), log10 TCID50 at 5 µM. shares compounds with NS1 inh; call rule not given here
Giardia growth: qHTS Assay for Inhibitors of Fructose-1,6-bisphosphate Aldolase from Giardia Lamblia: Giardia lamblia growth inhibition; shares compounds with Giardia FBPA inh-1; 1,500 tested, 5% active; Potency, µM (titrated, usually from 57.5 µM), for the others: at the highest dose activity change, negative = inhibition, hits mostly inhibitors; Giardia lamblia trophozoite growth inhibition;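 further: potency means the concentration at half of the fitted maximal effect; trophozoites exposed to compound for 48 h at 37 °C; on the % scale 0 is the no-effect control and ±100 the full control effect; nearly all actives have a fitted effect of over 70% in size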
Mammal cell tox: qHTS Assay for Inhibitors of Fructose-1,6-bisphosphate Aldolase from Giardia Lamblia: Mammalian cellular toxicity; shares compounds with Giardia FBPA inh-1; mammalian cell viability counter-screen, qHTS; Potency, µM (doses to about 57.5 µM), for inactives: top-dose viability change, negative = toxicity, hits mostly inhibitors; 1,500 tested, 4% active;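 further: Chinese hamster ovary cells used as mammalian cytotoxicity surrogate; viability measured as cellular ATP by luminescence; potency means the concentration at half of the fitted maximal effect; compound exposure lasted 48 h before reading; on the % scale 0 is the no-effect control and ±100 the full control effect; nearly all actives have a fitted effect of over 60% in size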
Giardia FBPA inh-2: qHTS Assay for Inhibitors of Fructose-1,6-bisphosphate Aldolase from Giardia Lamblia: Primary screen confirmation; shares compounds with Giardia FBPA inh-1; purified Giardia aldolase enzyme activity, qHTS; Potency, µM (highest dose often 57.5 µM), for inactives: at the top dose activity change, negative = inhibition, actives largely listed as inhibitors; 1,500 tested, 5% active; further: potency means the concentration at half of the fitted maximal effect; on the % scale 0 is the no-effect control and ±100 the full control effect; nearly all actives have a fitted effect of over 45% in size
Rabbit aldolase: qHTS Assay for Inhibitors of Fructose-1,6-bisphosphate Aldolase from Giardia Lamblia: Rabbit FBPA Selectivity; shares compounds with Giardia FBPA inh-1; Rabbit muscle FBPA enzyme inhibition, selectivity counter-screen; Potency, µM (doses to about 57.5 µM), inactives show at the top dose activity, negative = inhibition, actives largely listed as inhibitors; 1,500 tested, 4% active; AID 2794, 2010; further: potency means the concentration at half of the fitted maximal effect; on the % scale 0 is the no-effect control and ±100 the full control effect; nearly all actives have a fitted effect of over 60% in size
Target sequence (P00883 whole entry, looked up): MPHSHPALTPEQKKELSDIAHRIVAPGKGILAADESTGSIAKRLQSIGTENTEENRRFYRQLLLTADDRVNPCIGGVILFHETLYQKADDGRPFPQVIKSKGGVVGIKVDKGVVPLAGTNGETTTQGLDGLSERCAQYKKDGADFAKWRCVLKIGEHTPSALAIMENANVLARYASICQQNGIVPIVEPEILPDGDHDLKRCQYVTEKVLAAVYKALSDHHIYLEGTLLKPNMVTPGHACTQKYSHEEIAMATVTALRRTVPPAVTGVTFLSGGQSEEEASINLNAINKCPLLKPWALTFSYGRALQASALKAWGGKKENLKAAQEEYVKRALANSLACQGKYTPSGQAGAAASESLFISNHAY
GAPDH counter: qHTS Assay for Inhibitors of Fructose-1,6-bisphosphate Aldolase from Giardia Lamblia: Coupling assay counterscreen confirmation; shares compounds with Giardia FBPA inh-1; GAPDH coupling enzyme counterscreen, biochemical, qHTS; Potency, µM (titrated, usually from 57.5 µM), inactives show at the highest dose activity change, negative = inhibition, usual class: inhibitors; 1,500 tested, 6% active; further: potency means the concentration at half of the fitted maximal effect; on the % scale 0 is the no-effect control and ±100 the full control effect; nearly all actives have a fitted effect of over 55% in size
Starred values were filed as active, the others as inactive; ? = inconclusive; . = no result given; [ ] = another dose, or the depositor's remark. Unless noted, the call rests on the fitted dose curve; in most records, active means well fitted curve in the direction sought with a large enough effect; inconclusive means small, poorly fitted or top-dose-only effect, or another doubt; inactive means no such curve, though single readings can be large; an effect the other way counts as inactive or inconclusive.

SMILES	AMA1 RON2 block	LmPK inhibitor	NS1 inh	Tb PYK inh	Giardia FBPA inh-1	LmPK inh confirm	others
Cc1ccc(C)c(OC2=NS(=O)(=O)c3ccccc32)c1	-5.9%	10µM*	3.8%	-19.3%	2.5%	?
COc1ccc(S(=O)(=O)N2CCC(C(=O)N3CCOCC3)CC2)cc1	2.5%	-1.0%	-14.7%	-8.9%	1.7%	.
CC[n+]1c(C)sc2sc3ccccc3c21	.	2.82µM*	16.3%	.	?	4.61µM*
O=C(O)[C@H](CCc1ccccc1)N1C(=O)c2ccccc2C1=O	.	.	1.4%	.	.	.
Cc1nc(N/N=C/c2ccccn2)sc1C	2.6%	10µM*	-46.7%	?	-21.8%	18.3µM*
COC1=CC(=O)C(O)=C(CCCCCCC/C=C/CCCCCCCC2=C(O)C(=O)C=C(OC)C2=O)C1=O	?	.	.	-10.8%	.	.
CC(C)(C)c1ccc(CN(Cc2ccco2)Cc2nnnn2C2CCCC2)cc1	3.6%	-5.1%	16.6%	6.6%	-6.2%	-2.7%
CCCCCCCCCCCCCCCC(=O)O[C@@H]1CC(C)=C(\C=C/C(C)=C\C=C/C(C)=C\C=C\C=C(C)\C=C\C=C(C)\C=C\C2=C(C)C[C@@H](OC(=O)CCCCCCCCCCCCCCC)CC2(C)C)C(C)(C)C1	.	.	.	1.6%	.	.
Cc1ccc(/C=N/n2c(-c3cccnc3)n[nH]c2=S)o1	52.0%	13.2%	-2.7%	?	-26.4%	.
Cc1ccc(S(=O)(=O)/N=C2/C=C(Sc3ncn[nH]3)C(=O)c3ccccc32)c(C)c1	.	7.94µM*	-23.7%	.	1.58µM*	?
CCOC(=O)Cc1csc(NC(=S)NC(=O)c2ccc([N+](=O)[O-])cc2)n1	32.8%	7.08µM*	9.8%	-2.7%	?	?
CC1=NN(c2nc3ccccc3[nH]2)C(=O)/C1=C/N(C)C	41.7%	14.1µM*	.	?	15.8µM*	7.3µM*	Giardia growth=39.8µM*;Mammal cell tox=4.47µM*;Giardia FBPA inh-2=3.1%;Rabbit aldolase=-1.1%;GAPDH counter=-14.2%
COC(=O)CC1c2ccccc2C=C(/C=C/c2ccc3c(c2)OCO3)N1C(=O)OC (stereo unspecified)	.	-13.1%[11.5 µM]	.	.	-0.3%[12.9 µM]	.
O=C1C=C(Nc2ccccc2)c2ccccc2C1=O	-2.4%	-11.5%	1.5%	-8.8%	?	.
O=C(CCC(=O)N(CC(=O)NC1CCCCC1)Cc1ccc(F)cc1)Nc1nccs1	-14.6%	-3.7%	-3.5%	-0.6%	.	.
C=CCOC(=O)N[C@@H](CC(C)C)/C(C(=O)OC)=C(\C)NCc1ccccc1	.	.	.	.	-3.0%	.
COc1cc(CCN)c(OC)c(OC)c1	.	.	0.0%	.	.	.
Cn1cc(CN(C(=O)Nc2ccccc2)C2CCCCC2)c2ccccc21	.	.	.	0.9%	.	.
O=C(N/N=C/c1cccc([N+](=O)[O-])c1)c1cc(-c2ccc3c4c(cccc24)CC3)n[nH]1	-5.2%	3.0%	?	1.0%	3.3%	.	NS1 inh valid=-20.6
S=c1[nH]c2cc(Cl)c3cccnc3c2o1	26.7%	-3.6%	3.98µM*	?	3.55µM*	.	NS1 inh valid=18.3;Giardia growth=-6.1%[38.3 µM];Mammal cell tox=-14.9%;Giardia FBPA inh-2=?;Rabbit aldolase=?;GAPDH counter=?
COc1ccc2[nH]c(C(=O)Nc3ccc(C)c(F)c3)cc2c1	3.9%	-0.2%	-1.7%	-9.2%	-7.5%	.
O=C1C(Cl)=C(NC(=O)c2ccccc2)C(=O)C(Cl)=C1NC(=O)c1ccccc1	-8.9%	1.12µM*	-64.4%	?	5.62µM*	?	Giardia growth=-12.4%;Mammal cell tox=?;Giardia FBPA inh-2=0.794µM*;Rabbit aldolase=3.55µM*;GAPDH counter=1.41µM*
O=C(O)COc1ccccc1/C=N/NC(=O)CSc1nnc(SCc2cccc3ccccc23)s1	5.4%	5.2%	3.55µM*	-5.5%	-2.7%	.	NS1 inh valid=-28.8;Flu PR8 replic=7.5*
Cc1ccc(C2=C(O)c3ccccc3C(=O)C2=O)cc1	-12.9%	-1.1%	-90.9%	3.2%	?	.
Cc1ccc(S(=O)(=O)/N=C2/C=C(Sc3ncn[nH]3)C(=O)c3ccccc32)cc1	-1.7%	7.08µM*	-31.5%	7.94µM*	0.446µM*	4.61µM*	Giardia growth=7.08µM*;Mammal cell tox=20µM*;Giardia FBPA inh-2=2.51µM*;Rabbit aldolase=10µM*;GAPDH counter=3.16µM*
Cc1nc2sccn2c1-c1csc(NCc2ccccc2)n1	5.4%	-4.2%	?	7.0%	-21.2%	.	NS1 inh valid=-28.6
O=CN/C=C/c1cc(O)ccc1O	?	4.47µM*	-0.9%	-21.0%	?	?
COC(=O)[C@@H]1[C@@H](C)N(CCc2cc(OC)c(OC)c(OC)c2)C(=O)N[C@H]1c1ccccc1	.	-1.1%[11.5 µM]	.	.	18.0%[12.9 µM]	.
CC(=NCc1ccco1)c1c(O)n(C)c(=O)n(C)c1=O	8.1%	-4.7%	-74.9%	-14.3%	15.7%	.

Assay outcomes deposited in PubChem by National Center for Advancing Translational Sciences (NCATS).
